# Compound activity (PubChem BioAssay)
# TRPM1 prom inh – inhibitors of MITF-dependent TRPM1 promoter reporter, primary screen, cell-based, SK-MEL-5, single point, luciferase; SK-MEL-5 TRPM1 promoter luciferase, 24 h; inhibition, % at 12.5 µM; hit rate 0.83% among 330,000;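 active = mean inhibition across replicates of 60% or more, whatever share of single replicates reaches that level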
# CF NFkB inh – inhibitors of PAF-induced NF-kB signaling, primary screen, cell-based, GFP fluorescence, uHTS; KKLEB NF-kB-GFP reporter, GFP fluorescence overnight; inhibition, % at 5 µM; hit rate 0.86% among 360,000;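 active = at least 50% inhibition at 5 µM, scaled per plate between neutral and stimulator controls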;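 also: PAF is a Pseudomonas aeruginosa culture filtrate used as stimulus; plate controls were PAF-stimulated DMSO wells for no effect and unstimulated DMSO wells for full effect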
# Shn3 inh set2 – reduction of Shn3 3'UTR firefly luciferase signal, primary screen, Schnurri-3 inhibitor project, cell-based, Clone20 osteoblasts, set 2. inhibition, % at 12.5 µM. Clone20 osteoblast Shn3 3'UTR firefly luciferase, 24 h. hit rate 0.52% among 360,000. AID 588674, 2011;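 active = mean inhibition of at least 75% with every replicate also reaching 75%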;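 also: 0% = median of neutral control wells and 100% = pilot-screen positive control compound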
# HIF-2a inh – HIF-2a reporter inhibitors, primary screen, luminescence, 786-0 RCC cells. hit rate 0.72% among 360,000. inhibition, % at 18.8 µM. 786-0 RCC cells HIF-2a reporter, luciferase luminescence, overnight. AID 624352, 2012;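 active = inhibition of the luminescence signal of 40% or more relative to plate controls, in a single-dose primary screen at 18.75 µM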
# Peg3 prom inh – Peg3 promoter-driven luciferase inhibitors, primary screen, cell-based, HeLa, luciferase luminescence; HeLa PEG-Prom luciferase reporter, overnight; inhibition, % at 20 µM; hit rate 1.7% among 360,000;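 active = inhibition of at least 50% at 20 µM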
# KKLEB tox – cytotoxicity in KKLEB CF airway cells, primary screen, cytotoxicity control for CF NF-kB inhibitor project, cell-based, uHTS, fluorescence assay plates; hit rate 0.36% among 360,000; KKLEB CF airway cells viability, ATPlite luminescence, overnight; stronger effect = lower value; cells stimulated with P. aeruginosa culture filtrate; activity change (cytotoxicity), % at 5 µM;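 active = corrected activity change at or below -50% at 5 µM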
# CF NFkB inh conf – inhibitors of PAF-induced NF-kB signaling, retest, confirmation, cell-based, GFP fluorescence, single concentration; inhibition, % at 5 µM; KKLEB CF airway cells, overnight; shares compounds with CF NFkB inh; hit rate 64% among 1,300; in the data active = inhibition above about 40%;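 also: stimulus PAF is a Pseudomonas aeruginosa filtrate and not platelet activating factor; plate controls were DMSO wells with stimulus for no effect and unstimulated DMSO wells for full effect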
# The depositor's hits bear a star; . = no result given. An excerpt weighted towards active compounds, which were near 2.8% of everything screened.
SMILES,TRPM1 prom inh,CF NFkB inh,Shn3 inh set2,HIF-2a inh,Peg3 prom inh,KKLEB tox,CF NFkB inh conf
Cc1ccccc1S(=O)(=O)Cc1ccc(C(=O)N2CCN(c3cccc(C)c3C)CC2)o1,53,68*,12,10,70*,-24,63*
COc1cc2[nH]c(Cl)c([N+](=O)[O-])c2cc1OC,0,11,8,8,9,4,.
COc1ccc(CC(=O)Nc2nc(OCC(F)(F)F)cnc2-c2ccc(Cl)cc2Cl)cc1,.,30,16,9,7,-20,.
NC(=O)N/N=C/c1c(Sc2nnnn2-c2ccccc2)nc2ccccn2c1=O,15,71*,4,3,103*,-38,72*
CCC1(O)CC2CN(CCc3c([nH]c4ccccc34)C(C(=O)OC)(c3cc4c(cc3OC)N(C=O)C3C(O)(C(=O)OC)C(OC(C)=O)C5(CC)C=CCN6CCC43C65)C2)C1 (stereo not drawn),52,58*,-6,32,-22,-8,92*
CNc1ccccc1C(=O)OC(C)C(=O)Nc1ccc(Cl)cn1 (stereo not drawn),6,69*,-7,-186,100*,-8,34
O=c1[nH][nH]c(-c2ccccc2)c1C=Nc1ccc(OC(F)(F)F)cc1,16,1,3,9,1,-9,.
NC1(C(=O)O)CSSC1,65*,62*,11,-122,82*,3,57*
Cc1csc(NC(=O)c2cncc(Br)c2)n1,-55,9,-71,-196,-128,-7,.
COc1cc(Br)c(/C=C/c2ccc3cccc(O)c3n2)cc1OC,-3,13,-11,-11,-47,-3,.
COc1ccccc1NC(=O)c1cc2c(CO)cnc(C)c2oc1=Nc1ccc(OC)c(OC)c1,14,86*,19,1,56*,-49,85*
Cc1ccc(S(=O)(=O)N/N=C\c2ccc([N+](=O)[O-])o2)cc1C,-2,-35,18,-2,-4,8,.
COc1ccc(COc2cc(-c3cccc(OC)c3)nc3ccc(NC(=O)c4cccnc4)cc23)cc1,4,80*,10,17,54*,-17,92*
S=C(Nc1ccc(Br)cc1Cl)N1CCCC1,-85,7,-81,-241,-165,3,.
Cc1ccc(S(=O)(=O)NCCc2nnc(SCc3cccnc3)n2C)cc1,4,16,7,9,15,-5,.
Cc1ccc(NC(=O)c2nc[nH]c2C(=O)NCCCNC(=O)c2[nH]cnc2C(=O)Nc2ccc(C)cc2)cc1,-26,52*,16,2,84*,-13,79*
CC(C)c1ccccc1OS(N)(=O)=O,4,-21,-13,13,12,3,.
Cn1cnnc1Sc1ccc(/C=C/C(=O)c2ccc(O)cc2)cc1[N+](=O)[O-],5,59*,-3,36,110*,-2,-91
Cc1c(NC(=O)Nc2ccc(F)cc2F)c(=O)n(-c2ccccc2)n1C,-14,-5,-3,8,22,5,.
Cc1cccc(N2CCN(C(=O)c3[nH]c(C(F)(F)F)nc3-c3ccccc3)CC2)c1C,.,50*,25,9,-7,-22,87*
O=C(OCc1nnc(-c2ccc(Cl)cc2)o1)c1ccc(O)cc1,-12,4,-11,-97,-64,2,.
COc1cc(C(=O)Nc2nnc(-c3sccc3C)s2)cc(OC)c1OC,-5,54*,1,-14,-1,-45,59*
CCCCCCCCCc1nc2sc3c(c2c(=O)n1NC(=O)c1ccc([N+](=O)[O-])cc1)CC(C)(C)OC3,9,55*,6,-12,9,-42,62*
CCOC(=O)[C@@H]1[C@H]2COc3ccc(Br)cc3[C@H]2N2C(=O)N(c3ccc(C)cc3)C(=O)[C@]12C,7,51*,-21,17,13,-11,42*
O=C(Oc1ccccc1C(=O)Nc1ccccc1)c1ccccc1Br,-4,62*,-45,-116,-94,-46,-12
SMILES,TRPM1 prom inh,CF NFkB inh,Shn3 inh set2,HIF-2a inh,Peg3 prom inh,KKLEB tox,CF NFkB inh conf
CC(=O)Nc1ccc(NC(=O)C(C)OC(=O)c2cccc(S(=O)(=O)N3CCCCCC3)c2)cc1 (stereo not drawn),2,-2,1,10,5,-2,.
C=CCN1c2ccccc2Sc2cnccc21,.,80*,27,5,35,-11,91*
CC(=O)Oc1ccc(N(C(C)=O)S(=O)(=O)c2cccs2)c2ccccc12,33,56*,-9,-4,8,-12,67*
COC(=O)c1cccc(N(CC(=O)NC2CCCCC2)C(=O)CNC(=O)c2cccs2)c1,11,-21,-6,4,9,2,.
N#C/C(=C\c1ccc(F)c(F)c1)C(=O)NC1CCCCC1,3,52*,2,28,8,-18,16
O=C(NCC(c1ccc(F)cc1)N1CCOCC1)c1ccc([N+](=O)[O-])o1 (stereo not drawn),42,64*,-2,9,18,-1,26
CC(C)Oc1ccc(CC2CCC(=O)N(C)C2=O)cc1 (stereo not drawn),-8,8,-26,0,-7,2,.
Cc1ccc(NC(=O)c2ccccc2NS(=O)(=O)c2ccc(Cl)s2)cc1S(=O)(=O)N1CCOCC1,21,57*,26,-8,-17,-49,80*
O=C(NCCCSc1ccccc1)c1cc(Br)ccc1O,10,55*,-4,-9,42,-36,79*
FC(F)(F)c1nnc2c(Sc3ccccc3)nc3ccccc3n12,59,79*,-23,-60,3,11,84*
CCOC(=O)c1c(C)cc2c(CO)n[nH]c(=O)c2c1C,.,51*,14,10,27,-14,48*
Cc1[nH]c2c(ccc3cccnc32)c1C,-11,-3,.,-73,-64,1,.
Cc1cc(C)cc(OCC(=O)Nc2ccc3c(c2)C(=O)c2ccccc2C3=O)c1,-17,-7,-15,-71,-40,14,.
O=C(CC12CC3CC(CC(C3)C1)C2)Nc1nncs1,2,50*,7,19,36,-5,61*
O=C(NC(Cc1ccccc1)C(=O)O)/C(=C/c1ccc([N+](=O)[O-])cc1)NC(=O)c1ccco1 (stereo not drawn),11,-6,8,11,-3,-1,.
COc1ccc2[nH]c(C(=O)N(C)c3ccc(F)cc3F)cc2c1,-2,-5,-9,1,-10,7,.
